Bioassay records from PubChem BioAssay.
Sampled rows, rich in hits. Any-hit rate of the full collection: about 11%.
NS1 function inh = inhibitors of influenza NS1 protein function; Potency, µM (titrated, usually from 46.1 µM), for the others: at the highest dose activity, positive = more growth; actives 0.4% (n = 270,000); AID 2326; calls by dose curve; also: actives are rising curves; nearly all actives have a fitted effect of over 50% in size
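OD600 was taken as the measure of yeast growth restored by compound in an NS1-expressing S. cerevisiae strain. Cells had been washed out of glucose medium and diluted 1:100 into galactose -URA medium, pH 6.0.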
Pf growth 48h = P. falciparum growth inhibition at 48 hours (one generation). P. falciparum luciferase growth in erythrocytes, 48 h. Potency, µM (doses to about 28.7 µM), for inactives: top-dose activity change, negative = inhibition, most hits filed as inhibitors. actives 5.9% (n = 310,000). AID 504832; also: % is scaled to controls: 0 for no effect and ±100 for the full control effect
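Luciferase-expressing P. falciparum in infected erythrocytes (2% hematocrit, 0.1% parasitemia final) in RPMI 1640/0.5% Albumax were exposed to compound for 48 hours at 37 C, 5% CO2; growth read as luminescence.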
Pf growth 96h = P. falciparum growth inhibition at 96 hours; P. falciparum luciferase reporter growth, 96 h; Potency, µM (doses to about 28.7 µM), for inactives: at the highest dose activity change, negative = inhibition, most hits filed as inhibitors; actives 6.9% (n = 320,000); also: % is scaled to controls: 0 for no effect and ±100 for the full control effect
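P. falciparum expressing integrated firefly luciferase grown in erythrocytes (2% hematocrit, 0.05% parasitemia final) with compounds for 96 hours at 37 C, 5% CO2. Growth inhibition read as loss of luminescence after adding luciferase detection reagent.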
VACV mCherry inh = vaccinia inhibition (mCherry reporter). Vaccinia virus mCherry reporter infection, fluorescence. Potency, µM (highest dose often 36.5 µM), inactives show top-dose activity change, negative = inhibition, usual class: inhibitors. actives 0.63% (n = 310,000). AID 720579; calls by dose curve; tested in A549 cells; also: % is scaled to controls: 0 for no effect and ±100 for the full control effect; nearly all actives have a fitted effect of over 35% in size
VACV Venus inh = vaccinia inhibition (Venus reporter). Vaccinia virus Venus reporter expression, fluorescence. Potency, µM (top dose mostly 36.5 µM), inactives show at the top dose activity change, negative = inhibition, hits mostly inhibitors. actives 0.46% (n = 330,000); calls by dose curve; tested in A549 cells; also: % is scaled to controls: 0 for no effect and ±100 for the full control effect; nearly all actives have a fitted effect of over 30% in size
HCV inh = inhibitors of hepatitis C virus infection. Potency, µM (titrated, usually from 41.8 µM), inactives show top-dose activity change, negative = inhibition, most hits filed as inhibitors. Huh7.5.1 HCVcc-Cre infection, luciferase reporter, 44 h. actives 3.4% (n = 340,000); also: % is scaled to controls: 0 for no effect and ±100 for the full control effect
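Reporter virus HCVcc-Cre (~0.5 moi) infects cells exposed to compound; seeding density 1,000 cells/well with 4 h settling beforehand. Luminescence, 15 sec read, taken 44 h post-infection following a 15 min RT substrate incubation.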
* = called active by the depositor; i = inactive; ? = inconclusive; nt = no result given; ! = a repeat was not active; [ ] = remark or other dose. Unless noted, calls follow the shape of the dose curve; as a rule, active = well fitted inhibition curve with a large enough effect; inconclusive = small, poorly fitted or top-dose-only effect, or another doubt; inactive = no such curve, though single readings can be large or run the other way. Potency is read from the fitted curve at half-maximal effect.

SMILES	NS1 function inh	Pf growth 48h	Pf growth 96h	VACV mCherry inh	VACV Venus inh	HCV inh
COCCNC(=O)Cn1nc(-c2ccccc2C)ccc1=O	8%	36%	?	nt	nt	9%
COc1ccc(Nc2cc(C)c3c(O)cccc3n2)cc1	-43%	2.3µM*	1.7µM*	?	-17%	?
O=C(Nc1ccc2nc(-c3cccs3)c(-c3cccs3)nc2c1)N1CCCC1	nt	nt	nt	-5%	-14%	nt
Cc1oc(-c2ccc(Cl)cc2)nc1CN1CCC(C(=O)N2CCN(c3ccccn3)CC2)CC1	7%	nt	nt	nt	nt	nt
CCC1Sc2ccc(S(=O)(=O)CCC(=O)N3CCc4ccccc43)cc2NC1=O (stereo not given)	9%	17%	28%	-2%	-18%	-3%
Cc1cccc(C2(c3cccc(C)c3)CC2C(=O)NCC2CCCO2)c1 (stereo not given)	-15%	-3%	-13%	-23%	-12%	32%
CC(C)(C)NC(=O)C(c1cccs1)N(Cc1cccs1)C(=O)c1ccc(CN2CCOCC2)o1 (stereo not given)	nt	-19%	-16%	i	-10%	7%
Cc1c(C(c2ccc(O)cc2)c2c(C)n(C)n(-c3ccccc3)c2=O)c(=O)n(-c2ccccc2)n1C	nt	2%	0%	-3%	-5%	-6%
CC(=O)c1c(C)[nH]c(C(=O)OCC(=O)NCc2ccc(Cl)cc2)c1C	nt	?	?	nt	nt	11µM*
C#CCOCCOCCOCCNc1nc(N2CCN(C(=O)CCCCCCCCCCNC(=O)Cn3cc(CCCCCN)nn3)CC2)nc(N2CCN(C(=O)CCCCCCCCCCNC(=O)[C@@H](CCSC)n3cc(CCO)nn3)CC2)n1	nt	1.2µM*	1µM*	i	?	-14%
CC(=O)N(C(C)=O)c1nc2nc(C)cc(C)n2n1	3%	14%	65%	-9%	-7%	28%
COc1cccc(C(=O)c2sc(NC(C)C)nc2N)c1	7%	?	?	nt	7.1µM*	?
CC(=O)N1CCC(N(CCN2CCOCC2)C(=S)Nc2cccc(C)c2)CC1	-7%	-9%	-9%	-22%	-3%	6%
Cc1ccc(NC(=O)C2CCN(S(=O)(=O)c3ccc4c(c3)CC(C)N4C(=O)C3CCC3)CC2)nc1 (stereo not given)	2%	?	?	-10%	?	8.9µM*
COc1cccc(NS(=O)(=O)c2ccc3c(c2)CCCN3C(=O)C2CCC2)c1	nt	nt	nt	-27%	-15%	nt
COc1cc2sc(-c3ccc(S(C)(=O)=O)cc3)c(-c3ccc4c(c3)OCO4)c2cc1OC	nt	nt	nt	?	-18%	2.8µM*
NC1=CC(=O)c2cccc3cccc1c23	-37%	2.9µM*	0%	nt	nt	nt
CC1(C)CC(O)C(C)(C)N1O (stereo not given)	1%	80%	13µM*	-7%	-4%	6%
COCCn1c(C)cc(C(=O)CSc2ccc3ccccc3n2)c1C	8%	84%	nt	nt	-21%	10µM*
CCC(C(=O)c1ccc(O)cc1)c1ccccc1 (stereo not given)	-33%	13µM*	54%	-1%	-26%	-16%
Cc1cc(C)c2nc(NC(=O)c3ccc(S(=O)(=O)N4CCCC4)cc3)sc2c1	nt	nt	nt	-10%	-14%	nt
CC1(C)CC(NC(=O)CCc2nnc(CCCCc3ccccc3)o2)CCO1 (stereo not given)	-3%	-20%	10µM*	nt	nt	3%
Cc1c(C(c2ccc(C(=O)O)cc2)c2c(C)n(C)n(-c3ccccc3)c2=O)c(=O)n(-c2ccccc2)n1C	6%	nt	15%	-14%	-2%	3.5µM*
CC(C)CCNC(=O)c1nnc(Cc2ccc(Cl)cc2)o1	-1%	nt	8.3µM*	i	-20%	9%
COc1cc(CSc2ncn[nH]2)c(OC)cc1CSc1ncn[nH]1	2%	?	13µM*	nt	nt	3%
SMILES	NS1 function inh	Pf growth 48h	Pf growth 96h	VACV mCherry inh	VACV Venus inh	HCV inh
COc1ccc(C2=NN(C(=O)COC(=O)c3ccc(S(C)(=O)=O)c([N+](=O)[O-])c3)C(c3ccco3)C2)cc1 (stereo not given)	nt	nt	nt	11µM*	?	?
COc1ccccc1NS(=O)(=O)c1cc([N+](=O)[O-])ccc1N/N=C/c1sc(N2CCOCC2)nc1-c1ccccc1	7%	3.3µM*	?	i	8%	11%
O=C1N/C(=C\c2ccc(O)cc2)C(=O)c2ccccc21	10%	?	37%	nt	nt	11µM*
CCN(CC)C(=O)C1CCN(c2cc(C)nc3c(-c4ccc(OC)c(OC)c4)c(C)nn23)CC1	nt	nt	nt	-11%	-6%	nt
COc1cccc(-c2nnc3sc(C4CCCCC4)nn23)c1	-114%	nt	3%	nt	nt	-28%
Cc1cc(Cl)ccc1NC(=O)CSc1nnc(Cc2cccs2)n1Cc1ccco1	-75%	?	nt	nt	nt	?
CC(=O)N1N=C(c2ccco2)CC1c1ccc(Br)cc1 (stereo not given)	3%	6%	10µM*	-16%	-10%	-6%
CC1CN(S(=O)(=O)c2cccc(C(=O)OCC(=O)NCc3ccccc3)c2)CC(C)O1 (stereo not given)	nt	?	?	nt	nt	18%
O=C(c1ccc(Cn2c(=S)[nH]c3cc4c(cc3c2=O)OCO4)cc1)N1CCN(c2ncccn2)CC1	15%	12µM*	?	nt	nt	nt
COc1cc2cc(CN(Cc3cccnc3)C(=O)Nc3ccccc3F)c(=O)[nH]c2cc1OC	2%	7.4µM*	22%	nt	nt	-9%
C/C(=N\Nc1nccnc1Cl)c1ccc(Cl)c(Cl)c1	-14%	1%	-25%	-9%	-10%	-19%
C#CCNc1c2c(nc3nnnn13)CCCC2	nt	23%	?	i	1%	18%
COc1ccc(NS(=O)(=O)c2cccc(C(=O)NNC(=O)c3ccccc3O)c2)cc1	nt	?	4%	?	-10%	?
O=C(Nc1ccccc1)C1=C[C@H](c2ccccc2)C[C@H](OCc2ccc(CO)cc2)O1	-4%	?	?	8%	6%	4%[8.37 µM]
CC(C)c1ccc(CN2CCN(C(=O)CSc3nnnn3C3CC3)CC2)cc1	nt	7.4µM*	12µM*	nt	nt	5.6µM*
Fc1cccc(-c2cc3nc4c(c(N5CCN(c6cnccn6)CC5)n3n2)CCCC4)c1	-2%	nt	nt	nt	nt	nt
O=C(OCC(=O)N1CCCC1)c1ccccc1OCc1ccccc1	-40%	14%	13%	nt	-11%	24%
COCCn1c(C(C)C)nc2sc3ccccc3c(=O)c2c1=O	1%	4%	?	nt	nt	13%
CC1(C)CC(=O)C(C=NCCN2CCN(C3CC(=O)N(c4ccc(Br)cc4)C3=O)CC2)=C(O)C1 (stereo not given)	-3%	31%	13µM*	5%	7%	29%
